Among all 48,000 compounds or so, about 13,000 (27%) showed an effect of 50% or more. The list shows a part of the results.
What follows are compounds tested on Wolbachia pipientis (assay: Anti-Wolbachia Cell-Based Screen). Details: 5 µM.
Type: functional
Design: scale not given: in the data most compounds retested in dose-response had high values
In the case of `CC(=O)N(Cc1ccoc1)C1CCCCC1`, the “Percent Effect” value is reported as 5.985%. With `CN1CCN2CCN(C(=O)c3cc4ncc(CCO)cn4n3)CC2C1` (stereo unspecified) the “Percent Effect” value was -4.032%. For `NC(=O)c1ccc(N2CCN(Cc3c(Cl)cncc3Cl)CC2)nc1`, the “Percent Effect” value was -3.438%. `Cc1nc(CN2CCCC(NCc3ccc(Cl)s3)C2)no1` (stereo unspecified) was tested, and the “Percent Effect” value was 105.2%. In the case of `Cc1ccc(CN2Cc3nnn(C)c3C(COCC(=O)N(C)C)C2)s1.O=C(O)C(F)(F)F` (stereo unspecified), the “Percent Effect” value is reported as 83.68%. In the case of `Cn1cccc1CNCC1CCCn2cc(C(C)(C)C)nc21` (stereo unspecified), the “Percent Effect” value is reported as 4.297%. `CCN(CC)CC[C@H]1CN(C(=O)CC(C)(C)C)CC[C@H]1CC(=O)O` was tested, and the “Percent Effect” value was -10.9%. In the case of `Cc1ccc(CN(C)C(=O)CN2CCCC2Cn2cccn2)o1` (stereo unspecified), the “Percent Effect” value is reported as 15.96%. `CC(CN1CCCC1)C(=O)N1CCC(c2nccn2CC2CC2)CC1` (stereo unspecified) was tested, and the “Percent Effect” value was -20.21%. In the case of `CC(NC(=O)Cn1cccnc1=O)c1ccc(C(F)(F)F)cc1` (stereo unspecified), the “Percent Effect” value is reported as -2.849%. With `Cc1cc(C2NC(=O)CN2Cc2ccc(Br)cc2)cc(C)c1O` (stereo unspecified) the “Percent Effect” value was 98.83%. With `CCOc1cncc(NCCc2nnc3ccccn23)n1` the “Percent Effect” value was -20.41%. `COc1ncc(NC(=O)Nc2cc(C)ccc2OC)cn1` was tested, and the “Percent Effect” value was 7.981%. With `COc1ccccc1OC1CN(C(=O)Cc2c(C)nc(C)[nH]c2=O)C1` the “Percent Effect” value was -23.21%. `O=C1C(N2CCOC3(CCCC3)C2)CCN1C1CC1` (stereo unspecified) was tested, and the “Percent Effect” value was 15.83%. `O=c1oc(-c2ccc(F)cc2)nn1CCS(=O)(=O)c1ccccc1` was tested, and the “Percent Effect” value was 3.372%. With `O=c1ccc(-n2ccnc2)nn1CCNS(=O)(=O)c1ccccc1Cl` the “Percent Effect” value was -3.668%. With `CNC(=O)C1Cn2ccnc2C2(CCN(C(=O)NC3CCCC3)CC2)O1` (stereo unspecified) the “Percent Effect” value was 96.32%. In the case of `Cn1ccnc1-c1ccc(NCC2COCCO2)nn1` (stereo unspecified), the “Percent Effect” value is reported as -2.389%. In the case of `O=C(c1ccc(NC2CC2)nc1)N1CCCC(n2cccn2)C1` (stereo unspecified), the “Percent Effect” value is reported as -7.453%. In the case of `NC(=O)CSc1nccc(-c2ccc3c(c2)OCO3)n1`, the “Percent Effect” value is reported as 94.21%. With `O=C(c1cn2ccsc2n1)N1CCOCC(O)(CN2CCCC2)C1` (stereo unspecified) the “Percent Effect” value was 6.26%. `CC(C1CCN(Cc2cnn(C)c2C2CC2)CC1)N1CCN(C)CC1` (stereo unspecified) was tested, and the “Percent Effect” value was -5.459%. With `OC1CCN(C2CCN(c3ccc(Cn4ccnc4)cn3)CC2)CC1` the “Percent Effect” value was 89.01%. `Cc1nn(C)cc1CN1CCc2nc(-c3cccnc3)nc(O)c2C1` was tested, and the “Percent Effect” value was 87.93%. For `Cc1noc(CCCC(=O)N2CCCCC2c2nccs2)n1` (stereo unspecified), the “Percent Effect” value was 4.452%. `Cc1ccc2c(c1)c(CNC(=O)C1CCN(C(C)C)CC1)nn2C` was tested, and the “Percent Effect” value was -24.27%. `CC(C)(C)OC(=O)N1CCCC[C@H]1C(=O)NCc1nccs1` was tested, and the “Percent Effect” value was 1.043%. `Cn1nccc1C(=O)N1CCCN(CCCc2ccccc2)CC1` was tested, and the “Percent Effect” value was -12.37%. In the case of `Cc1cnn(C2CN(CC(O)c3ccc(F)cc3)C2)c1` (stereo unspecified), the “Percent Effect” value is reported as 3.544%. For `COc1ccc(CNC(=O)c2ccc(Cl)cc2F)cc1C(=O)O`, the “Percent Effect” value was 25.37%. For `Cc1cnn(CC2CN(CCS(C)(=O)=O)CCO2)c1` (stereo unspecified), the “Percent Effect” value was -18.36%. For `COc1ncnc2c1CCN(c1cccc(F)c1)CC2`, the “Percent Effect” value was 16.21%. For `COc1ccc(CC(=O)N(C)C2CCN(C)C2=O)cc1F` (stereo unspecified), the “Percent Effect” value was -7.072%. With `O=S(=O)(N(Cc1ccccn1)C1CC1)N1CCCC1c1ccco1` (stereo unspecified) the “Percent Effect” value was 17.98%. In the case of `COc1ccc(Cl)cc1CN1CC(n2cccn2)C1`, the “Percent Effect” value is reported as -1.811%. With `COc1ccccc1-c1cc(NC(=O)CCC2CCCO2)[nH]n1` (stereo unspecified) the “Percent Effect” value was 4.714%. With `CCC(=O)NC(CC)c1ccccc1C` (stereo unspecified) the “Percent Effect” value was 115.1%. For `c1cc(-c2nnc(C3(c4ccc5c(c4)OCO5)CCOCC3)o2)ccn1`, the “Percent Effect” value was -12.56%. With `CSCC(C)(O)CNC(=O)c1cc(Cl)ccc1Cl` (stereo unspecified) the “Percent Effect” value was 2.772%. In the case of `CC(C)N1CC2(CCC1=O)CCN(C(=O)c1cccc(F)c1F)CC2`, the “Percent Effect” value is reported as -11.17%. `Cc1csc(C2(NCc3nc(-c4ccco4)oc3C)CCCC2)n1` was tested, and the “Percent Effect” value was 21.68%. In the case of `Fc1ccc(OCc2nnc([C@H]3CCN(Cc4ccncc4)C3)o2)cc1`, the “Percent Effect” value is reported as 12.6%. With `Cc1nc(CC(=O)N2CCC[C@H]2c2nc(C(C)C)no2)cs1` the “Percent Effect” value was -12.82%. `COCC(=O)N1CCN(C(C)=O)C[C@@H]1C(=O)OC` was tested, and the “Percent Effect” value was 18.89%. In the case of `Cc1cnn(CCNCC(=O)NC2(C#N)CCCC2)c1`, the “Percent Effect” value is reported as 1.433%. `Cl.Cn1ccnc1N1CCN(C(=O)Cc2ccc(Cl)cc2)CC1` was tested, and the “Percent Effect” value was 89.82%. In the case of `O=C(c1cccc(O)n1)N1CCC(O)(CN2CCC(F)(F)CC2)C1` (stereo unspecified), the “Percent Effect” value is reported as 119.2%. `O=C(OCCF)c1cccc(C(=O)N2CCCC2)n1` was tested, and the “Percent Effect” value was 7.504%. `CNc1cc(C)nc(N2CCN(Cc3ccccc3)CC(O)C2)n1` (stereo unspecified) was tested, and the “Percent Effect” value was 10.53%. `O=C(O)C(F)(F)F.O=C1CC[C@@H]2[C@@H](CCN2C(=O)c2ccsc2)N1Cc1ccncc1` was tested, and the “Percent Effect” value was -34.69%. For `CCOc1ccc(NCc2cnc(N3CCN(C)CC3)nc2)cn1`, the “Percent Effect” value was -2.404%. In the case of `Cc1nnc(NCC(c2ccco2)N2CCCCC2)c(C#N)c1C` (stereo unspecified), the “Percent Effect” value is reported as -2.88%. With `CC(C)(C)c1n[nH]c(C2CN(C(=O)c3cnc[nH]3)CCO2)n1` (stereo unspecified) the “Percent Effect” value was 97.58%. `CN(C)C(=O)NC1COC2(CCN(C(=O)c3ccc(Cl)cc3)CC2)C1` (stereo unspecified) was tested, and the “Percent Effect” value was -7.709%. `O=C(NCCN1CCOCC1)c1cc2c(s1)CCN2Cc1cccnc1` was tested, and the “Percent Effect” value was -4.667%. In the case of `CC(C)c1nnc2sc(CC3CCS(=O)(=O)C3)nn12` (stereo unspecified), the “Percent Effect” value is reported as 8.57%. With `O=C(O)C(F)(F)F.O=S(=O)(NC1CCC12CCN(CC1CCOCC1)CC2)c1ccccc1` (stereo unspecified) the “Percent Effect” value was -4.51%. For `COc1ccc(Br)cc1CCC(=O)N1CCC(O)CC1`, the “Percent Effect” value was -2.628%. In the case of `O=C(O)C(F)(F)F.O=C(O)C(F)(F)F.O=C(O)C(F)(F)F.c1cncc(COCc2cncc3c2CCN(Cc2ccoc2)C3)c1`, the “Percent Effect” value is reported as 108.7%. In the case of `CCN(CC1CCOC1)C(=O)CSCC(=O)Nc1ccc(C)cc1` (stereo unspecified), the “Percent Effect” value is reported as 4.187%. For `Cc1cccc(CN2CCN(c3ncnc4[nH]cnc34)CC2CCO)n1` (stereo unspecified), the “Percent Effect” value was 8.055%. For `Cl.O=C1CC(NCc2cnc(N3CCCC3)nc2)CN1c1ccccc1` (stereo unspecified), the “Percent Effect” value was 36.64%. For `Cc1nc(C)c(CN2CCOC(CN(C)c3cccnn3)C2)s1` (stereo unspecified), the “Percent Effect” value was -0.1768%. For `CC(C)Cc1nc(CN2CCC3(CCCO3)CCC2=O)no1` (stereo unspecified), the “Percent Effect” value was -10.71%. `CNC(=O)C(C)(C)CNC(=O)Nc1ccncc1C` was tested, and the “Percent Effect” value was -8.722%. In the case of `O=C(c1cccs1)N1CCOCC2(C1)CN(c1ccccc1)C(=O)CO2` (stereo unspecified), the “Percent Effect” value is reported as 85.77%. In the case of `Cc1nc(NCc2ccc(F)cc2)cc(C2CCCN2)n1.Cl` (stereo unspecified), the “Percent Effect” value is reported as 123.2%. In the case of `Cc1nc(Cc2ccccc2)nc2sc(C(=O)O)c(C)c12`, the “Percent Effect” value is reported as 95.86%. For `O=C(O)C(F)(F)F.O=C([C@H]1CC[C@@H]2[C@@H](CCN2Cc2nccs2)O1)N1CCOCC1`, the “Percent Effect” value was 110.8%. In the case of `CC(=O)N1CCCC(C(=O)N2CCN(Cc3cc(C)on3)CC2)C1` (stereo unspecified), the “Percent Effect” value is reported as 8.609%. For `COCCn1cc(CC(=O)Nc2nc3c(s2)CCC3)c2ccccc21`, the “Percent Effect” value was 108.7%. In the case of `COCC1CC2(CCN(C(=O)c3cc(C)oc3C)CC2)CN1C(C)C.O=C(O)C(F)(F)F` (stereo unspecified), the “Percent Effect” value is reported as 17.98%. In the case of `CC(C)Oc1cccc(C(O)CNC(=O)NCc2cccs2)c1` (stereo unspecified), the “Percent Effect” value is reported as -2.917%. `CN(Cc1ccco1)C(=O)CN1CCCCC1Cn1cncn1` (stereo unspecified) was tested, and the “Percent Effect” value was -0.1414%. For `CC(C)Cc1cc(C(=O)NCC2CCCN(c3ccccn3)C2)on1` (stereo unspecified), the “Percent Effect” value was 8.718%. In the case of `CS(=O)(=O)N1C[C@@H]2CC[C@H](C1)N(CCC(=O)NCc1ccccc1F)C2`, the “Percent Effect” value is reported as -8.664%. For `COCc1c(Br)cccc1NC(=O)N(C)CCO`, the “Percent Effect” value was -0.915%. With `CSc1c[nH]nc1NS(=O)(=O)c1ccc(C)c(C)c1` the “Percent Effect” value was 4.625%. In the case of `COCC(=O)N1CCC(Oc2cccc(C)c2)CC1`, the “Percent Effect” value is reported as 14.96%. `O=C(O)C(F)(F)F.O=C(O)C(F)(F)F.c1csc(CN2Cc3nc(CN4CCCC4)oc3C2)c1` was tested, and the “Percent Effect” value was 109.9%. With `O=C(CCCn1ccnc1)N[C@H]1CN(C2CCCC2)C[C@@H]1C1CC1` the “Percent Effect” value was -1.542%. In the case of `Cn1c(SCC(N)=O)nnc1-c1csc2c1CCCC2`, the “Percent Effect” value is reported as 119.7%. `COc1c(C2CCCN2C(=O)c2ccc3c(c2)OCO3)c(C)nn1C` (stereo unspecified) was tested, and the “Percent Effect” value was 110.4%. With `Cc1cnn(CC2CCCCN2CC(=O)N(C)Cc2ccc(C)o2)c1` (stereo unspecified) the “Percent Effect” value was -2.749%. `COc1ccccc1OC1CN(C(=O)c2c(C)nc3ccc(C)cn23)C1` was tested, and the “Percent Effect” value was -16.35%. `CCc1cc(NC2CCN(S(C)(=O)=O)CC2)n2nc(C)c(C)c2n1` was tested, and the “Percent Effect” value was -8.298%. `Cc1ccccc1S(=O)(=O)NC(=O)CSc1ccc2c(c1)OCCO2` was tested, and the “Percent Effect” value was -12.34%. In the case of `CCOCc1ccccc1NC(=O)NC1CCN(c2ncccn2)CC1`, the “Percent Effect” value is reported as 3.518%. For `CCC(C)Oc1ccc(CNCCNC(C)=O)cc1Cl` (stereo unspecified), the “Percent Effect” value was 110%. In the case of `O=C(NC1CCCN(c2ccc(OC(F)F)cc2)C1)c1cnc[nH]1` (stereo unspecified), the “Percent Effect” value is reported as -8.702%. For `COc1ccc(CNC(=O)N2CCCN(CC3CCCCC3)CC2)cn1`, the “Percent Effect” value was -6.571%. With `CCn1cc(C(=O)N2CCCC(c3noc(C)n3)C2)cn1` (stereo unspecified) the “Percent Effect” value was 122%. In the case of `COCCN1CC(C(=O)NCc2ccnc(-n3cccn3)c2)CC1=O` (stereo unspecified), the “Percent Effect” value is reported as -1.182%. For `N#CC(NC(=O)CCC1CCC1)c1cnn(-c2ccccc2)c1` (stereo unspecified), the “Percent Effect” value was 1.369%. For `Cc1cccnc1C(=O)N1CCC(Cc2cnc3[nH]ccc3c2)CC1`, the “Percent Effect” value was 75.79%. For `O=S(=O)(Cc1ccccc1F)Cc1nnnn1C1CC1`, the “Percent Effect” value was 106.9%. In the case of `O=C(CO)N1CCc2onc(Cn3cccn3)c2C1`, the “Percent Effect” value is reported as 6.984%. For `Clc1cccc(-c2nc(CNC3CCc4ncnn4C3)co2)c1` (stereo unspecified), the “Percent Effect” value was 112.7%. For `O=C(c1ccno1)N1CCOC[C@H](Oc2ccc(C(F)(F)F)cc2)C1`, the “Percent Effect” value was -17.29%. `CC(CO)NC(=O)Nc1ccc(Cl)cc1OCC(F)(F)F` (stereo unspecified) was tested, and the “Percent Effect” value was -4.812%. `O=C(c1cnc2c(c1)CCC2)N1CCCC(CO)(CC2CC2)C1` (stereo unspecified) was tested, and the “Percent Effect” value was -2.632%. In the case of `N#Cc1cc(F)ccc1NCC1CCN(S(=O)(=O)C(F)F)CC1`, the “Percent Effect” value is reported as -12.01%. In the case of `O=C1CCN(C(=O)NCCc2c[nH]c3ccc(Cl)cc23)CCN1`, the “Percent Effect” value is reported as 98.23%. With `CC(=O)N1CCCC2(CCN(C(=O)c3nccnc3N)CC2)C1` the “Percent Effect” value was -5.274%. For `O=C(NCCc1ccccn1)N1CCSC2(CCCCC2)C1`, the “Percent Effect” value was 2.458%.

Reference: ChEMBL document CHEMBL3988442, “University of Dundee, Small-Polar-MMV Screening Library” (2021)
